Drawing on PubChem BioAssay AID777 (Sanford-Burnham Center for Chemical Genomics, 2007), this text covers inhibition for 96 compounds.

The structures appear in SMILES notation. About 19,000 (20%) of roughly 96,000 compounds were called active. Not all results are given here. Unmarked numbers belong to inactive results.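 Rule for the calls: active = blocking of liver enzyme CYP2C9 beyond about 50% at 5 µM (limit read from the data); inactive = the rest.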

The term inhibition denotes the relative decrease from the control value, in per cent.

Sequence of Cytochrome P450 2C9 (Homo sapiens) (P11712 whole entry, looked up): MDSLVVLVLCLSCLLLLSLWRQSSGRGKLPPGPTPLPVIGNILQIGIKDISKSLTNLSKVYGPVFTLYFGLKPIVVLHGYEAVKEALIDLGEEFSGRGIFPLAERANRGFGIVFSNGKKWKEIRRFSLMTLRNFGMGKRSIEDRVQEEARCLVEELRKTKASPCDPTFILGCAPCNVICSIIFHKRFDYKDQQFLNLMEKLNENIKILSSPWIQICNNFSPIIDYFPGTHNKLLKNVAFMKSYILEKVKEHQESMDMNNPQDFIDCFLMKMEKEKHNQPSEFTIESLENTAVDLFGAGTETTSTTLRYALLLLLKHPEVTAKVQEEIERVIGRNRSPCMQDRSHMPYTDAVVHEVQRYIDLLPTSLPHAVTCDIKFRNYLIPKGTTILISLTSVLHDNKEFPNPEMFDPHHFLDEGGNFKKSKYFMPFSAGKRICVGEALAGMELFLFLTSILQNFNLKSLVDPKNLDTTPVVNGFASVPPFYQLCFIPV

This assay has as its target Cytochrome P450 2C9 (Homo sapiens) (UniProt P11712). Nature of the assay: blockers of cytochrome P450 2C9 activity – biochemical, luminescence, ADME assay, primary screen (AID 777). Conditions: CYP2C9 Supersomes, luciferin-H conversion, at 5 µM, active compounds read high.
Turning to `COCCNC(=O)COc1ccc(C)c(C)c1`, the inhibition is -28.7%. `N#Cc1nc(N)nc(N(c2ccccc2)c2ccccc2)n1`: the inhibition was 19.9%. The figure for `O=C(CSc1nnnn1-c1ccc2c(c1)CCC2)Nc1ccc2c(c1)OCCO2` is 0.6%; for `CCOC(=O)c1oc2ccccc2c1NC(=O)c1cccs1` it is 20.2%. The figure for `O=C(c1cccnc1NCc1ccccc1)N1CCOCC1` is 4%; for `Cc1onc(-c2ccccc2Cl)c1C(=O)NCCn1ccc2ccccc21` it is 54.6% (active); for `CC(C)OC(=O)c1sc2nc3c(cc2c1N)C(=O)CCC3` it is 19.5%. With `COc1ccc(NC(=O)NC2CC3CCCC(C2)N3Cc2ccccc2)cc1` (stereo unspecified), the inhibition is -6.4%.

For the compound `Nc1ccc(-c2nnc(-c3ccc(-c4ccccc4)cc3)o2)cc1`, the inhibition was 78.7% (active). For the compound `CCCCOc1ccc(-c2nnc(-c3ccco3)o2)cc1`, the inhibition is 19.4%. To `COc1ccc(C(=O)N(Cc2ccc(N(C)C)cc2)C2CCS(=O)(=O)C2)cc1` (stereo unspecified) belongs -2.3%; to `O=C(NCc1cn2ccsc2n1)Nc1cccc(Cl)c1`, -17.8%; to `Cc1cc(N2CCCC2=O)cc(C)c1S(N)(=O)=O`, -21.5%. Turning to `Cc1cc(S(=O)(=O)NC2CCCCC2)ccc1OCC(=O)NCc1cccnc1`, the inhibition was 81.1% (active). Take `O=C1c2oc3ccc(Br)cc3c(=O)c2C(c2cccc(F)c2)N1CCO` (stereo unspecified): the inhibition was 23.9%.

`O=C(COc1ccccc1F)NC1CC1`: the inhibition is -15.2%. The figure for `C=CCn1c(SCCOc2ccc(OC)cc2)nnc1C(NC(=O)c1ccc(OC)cc1)C(C)C` (stereo unspecified) is 58.8% (active); for `COc1ccc(/C(O)=C2/C(=O)C(=O)N(c3nc(C)c(C)s3)C2c2ccco2)cc1` (stereo unspecified) it is 70.5% (active). `Cc1cc(C)cc(OCc2nnc(SCC(=O)OC3CCCCC3)o2)c1`: the inhibition is -1.3%.

As to `Cc1ccccc1-c1ccc(Nc2ccc(C(=O)N3CCOCC3)cc2)nn1`, the inhibition was 34.1%. With `Cc1noc(C)c1S(=O)(=O)NCCc1ccc(S(N)(=O)=O)cc1`, the inhibition is -3.8%. For the compound `CCOc1cc(C(=S)N2CCOCC2)ccc1O`, the inhibition was -10.2%. Regarding `CS(=O)(=O)Nc1cccc(C2=NN(S(=O)(=O)c3ccccc3)C(c3cccs3)C2)c1` (stereo unspecified), the inhibition is 89.1% (active). Turning to `COc1ccc(-c2[nH]nc(-c3ccccc3)c2-c2nc3ccccc3[nH]2)cc1`, the inhibition was 10%. With `COc1ccc(CNC2CCCCC2)cc1`, the inhibition is 2.3%. `O=C(NC1CCCCC1)n1c(=O)oc2cc(S(=O)(=O)N3CCCCC3)ccc21`: the inhibition is -56.7%.

`COC(=O)c1cc(S(=O)(=O)NC2CCN(Cc3ccccc3)CC2)cn1C`: the inhibition is -9.6%. As for `COC(=O)C1=CN(C)C=C(C(=O)OC)C1c1ccc(Cl)cc1Cl`, the inhibition is 28%. Turning to `c1cnc(NC2C3CC4CC(C3)CC2C4)nc1` (stereo unspecified), the inhibition was 25.9%. As to `c1ccc2[nH]c(NCCN3CCOCC3)nc2c1`, the inhibition is -29.7%. Consider `O=C(COc1cc(Cl)c(Cl)cc1Cl)NC(=O)NC1CCCC1`, for which the inhibition is -13%.

In the case of `CS(=O)(=O)Nc1ccc(C(=O)N2CCCC2)cc1`, the inhibition is 17.2%. For the compound `O=C(O)c1cccnc1NC1CCCC1`, the inhibition was 4.1%. `COc1ccc(/C(O)=C2\C(=O)C(=O)N(Cc3ccco3)C2c2ccc(OC)cc2OC)cc1` (stereo unspecified): the inhibition is 21.7%. To `COc1cc2ccccc2cc1C(=O)Nc1ccc(S(=O)(=O)Nc2cc(C)on2)cc1` belongs 3.1%; to `CCCc1nc2ccccc2c(C(=O)OCc2nnc(-c3cc(OC)c(OC)c(OC)c3)o2)c1CC`, 67.5% (active); to `CN(Cc1ccccc1)Cc1ccccc1F`, -5%. As to `COc1ccc(-c2oc(/N=C/N3CCCC3)c(C#N)c2-c2ccc(OC)cc2)cc1`, the inhibition was 96.9% (active). Turning to `Cc1[nH]c2ccccc2c1C(=O)COC(=O)C(C)C`, the inhibition is -5%. With `Oc1ccc(-c2csc(Nc3cccnc3)n2)cc1`, the inhibition was 37.6%. In the case of `CCOc1ccccc1NC(=O)c1cc(S(=O)(=O)N2CCC3(CC2)OCCO3)ccc1F`, the inhibition is 6.8%.

Turning to `CC(c1ccccn1)N(CCN(C)C)C(=S)Nc1ccccc1F` (stereo unspecified), the inhibition was -1.3%. `O=C(CCc1ccccc1)Nc1cccc(-c2nnc(-c3ccco3)o2)c1`: the inhibition is 19.3%.

On to `N/C(=N\OC(=O)CCC1CCCCC1)c1ccccn1`, for which the inhibition was 0.9%. For `O=C(CCCOc1ccccc1)NCc1ccco1`, the inhibition was 18.1%.

For `CCCSC(=S)NC1CCS(=O)(=O)C1` (stereo unspecified), the inhibition was 19.1%. `COc1ccc2c(CC(=O)Nc3nnc(C4CC4)s3)coc2c1`: the inhibition is 24.7%. The figure for `Cc1ccc2c(c1)c1ncn(CCC3=CCCCC3)c(=O)c1n2C` is 87.4% (active); for `O=C(Nc1ccc(NC(=O)c2cccs2)cn1)c1ccco1` it is 23.5%.

As to `Cn1c(C(=O)NCCN2CCc3ccccc3C2)cc2c(=O)[nH]c3ccccc3c21`, the inhibition is 20%. As for `O=C(Nc1nccs1)c1cc(S(=O)(=O)N2CCOCC2)c(Cl)cc1Cl`, the inhibition is 15.1%.

As for `CCc1c(C)nc2ncnn2c1N1CCC(C(=O)NCc2ccc3c(c2)OCO3)CC1`, the inhibition was 12.9%. As to `COc1ccc(-c2nc(CS(=O)CC(=O)NCc3cccnc3)c(C)o2)cc1OC` (stereo unspecified), the inhibition was 47.2%. Take `Cc1ccc(S(=O)(=O)N(c2cccc(C)c2)C2CCS(=O)(=O)C2)cc1` (stereo unspecified): the inhibition is 7.2%. For the compound `COc1ccc(NS(=O)(=O)c2ccc(NC(C)=O)cc2)cc1OC`, the inhibition was -8.7%. Consider `COc1ccc(CCNC(=O)CN(c2ccccc2)S(C)(=O)=O)cc1OC`, for which the inhibition is 4.9%.

For `CCC(=O)NC(=Nc1nc2ccccc2s1)NC(=O)CC`, the inhibition is -88.9%. `O=C(Nc1c(-c2ccccc2)nc2c(Br)cc(Br)cn12)c1ccco1`: the inhibition is 15.6%. Regarding `CC(=O)c1cccc(NC(=O)N2CCCC2C(=O)NCCC(C)C)c1` (stereo unspecified), the inhibition is 9.2%. Take `CCOc1ccc(C(=O)N(Cc2ccc(N(C)C)cc2)C2CCS(=O)(=O)C2)cc1` (stereo unspecified): the inhibition is 65.3% (active). Consider `Cc1cc(C)nc(NC(=O)Nc2ccccc2C(F)(F)F)n1`, for which the inhibition is -193%. The figure for `Cc1cc(O)cc(O)c1C(=O)Cc1cnn(-c2ccccc2)c1` is 63.4% (active); for `Cc1nnc(OCC(=O)NCCC2=CCCCC2)c2ccccc12` it is -29.1%. To `c1ccc(-c2nnc3n2NC(c2ccc4c(c2)OCO4)S3)cc1` (stereo unspecified) belongs 21.6%. The figure for `Cc1cccc(N(CC(O)CN(C)C)S(=O)(=O)c2ccccc2)c1` (stereo unspecified) is 7.4%; for `O=C(Nc1cnccn1)c1cccnc1` it is -0.8%. `Cc1ccc(-n2c(SCC(=O)NCc3ccc4c(c3)OCO4)nnc2-c2cccnc2)c(C)c1`: the inhibition was 62.7% (active). `Cc1cnc(NC(=O)CSc2nnc(-c3ccc(Cl)cc3Cl)n2N)s1`: the inhibition is 46.7%. The figure for `Cc1ccc(C)c(NC(=O)C2Cc3ccccc3CN2C(=O)OCc2ccccc2)c1` (stereo unspecified) is 65% (active); for `O=C1c2ccccc2C(O)N1Cc1ccccc1Cl` (stereo unspecified) it is -6.9%; for `O=[N+]([O-])c1c(NCCO)cc(Sc2nc3ccccc3s2)c2nonc12` it is 12.3%. The figure for `Cc1cccc(-n2nc3c(c2NC(=O)c2ccc(Br)o2)CSC3)c1C` is 72.3% (active). In the case of `CC1(C)SC2c3ccccc3C(=O)N2[C@@H]1C(=O)NCc1ccco1` (stereo partly specified), the inhibition was 57.9% (active). With `CC(C)C(=O)OCC(=O)Nc1ccc2c(c1)CCC2`, the inhibition is -0.6%. Consider `COc1ccc2nc(SCC(=O)Nc3c(C)cc(C)cc3C)[nH]c2c1`, for which the inhibition was 81.5% (active).

With `CCOc1ccccc1Oc1cn[nH]c1-c1ccc(OC)cc1O`, the inhibition was 98.2% (active). Turning to `O=C(COC(=O)c1ccc2c(c1)OCCO2)NCc1ccccc1`, the inhibition was -9.3%. As to `O=C(c1cc(-c2cccc(O)c2)on1)N1CCc2ccccc2C1`, the inhibition is 55.8% (active). Take `CCOc1ccc2nc(SC(CC)C(=O)Nc3cc(C)on3)sc2c1` (stereo unspecified): the inhibition is -4.1%.

As to `O=C(Nc1nccs1)C1CCCN1S(=O)(=O)c1cccc2cccnc12` (stereo unspecified), the inhibition is 53.9% (active). With `COc1ccc(N2CCN(CCNC(=O)CCN3C(=O)COc4ccccc43)CC2)cc1`, the inhibition is -2.8%.

In the case of `CC(C)C(=O)Nc1nnc(Sc2ccc(N(C)C)cc2)s1`, the inhibition is -3.9%. On to `CC(=O)Cc1nsc(NC(=O)c2csc3c2CCCC3)n1`, for which the inhibition was 30%. `Cc1nn(Cc2ccc(Cl)c(Cl)c2)c(C)c1NC(=O)c1cc(C2CC2)on1`: the inhibition was 96.7% (active).

As to `COc1ccc(N2CCN(C(=O)CNC(=O)c3ccc(C(C)(C)C)cc3)CC2)cc1`, the inhibition was 22.1%. Regarding `O=C1CSC(c2cccc(F)c2)N1c1ccc(O)cc1` (stereo unspecified), the inhibition was 32.7%. The figure for `CCCCCCC(=O)Nc1nc(C)c(-c2csc(Nc3cccc(OC)c3)n2)s1` is 19.4%; for `O=C(O)[C@@H]1CCCN1c1ncnc2sc3c(c12)CCC3` it is 4.9%.

As to `Cc1cc(C)c(S(=O)(=O)NCCCN2CCOCC2)cc1Br`, the inhibition is -101%. `CC(C)CC(=O)N/C(N)=N/c1nc2ccccc2s1`: the inhibition was 27.6%. Turning to `CCN1CCN(Cc2nc3c(c(=O)n(C)c(=O)n3C)n2CC(=O)c2ccccc2)CC1`, the inhibition is 29.8%.

`CCOC(=O)CN1C(=O)C(O)(CC(=O)c2ccccn2)c2ccccc21` (stereo unspecified): the inhibition is 26%. As to `C=C(C)Cn1c(C)cc(C)c(S(=O)(=O)c2ccccc2C)c1=O`, the inhibition is 36.5%. With `COc1ccc(OC)c(NC(=O)CSc2nc(N)c(-c3ccccc3)c(=O)[nH]2)c1`, the inhibition was 29.2%. Consider `O=C(Nc1nsc(-c2ccccc2)n1)c1ccncc1`, for which the inhibition is 45.7%.

Regarding `CCOC(=O)N1CCC(Nc2c(NCCCN3CCN(CC)CC3)c(=O)c2=O)CC1`, the inhibition was -19.9%.
